Source: PubChem
D2 PAM-1 – potentiates the human D2 dopamine receptor allosterically | P14416 | DiscoveRx D2 beta-arrestin cells, luminescence, 90 min; 100% = 57 uM dopamine signal | potentiation, % (concentration not given with the values) | 360,000 compounds, 0.23% hits; in the data active = potentiation above about 50%; inconclusive = mostly about 30% to 49%
Target sequence (P14416 whole entry, looked up): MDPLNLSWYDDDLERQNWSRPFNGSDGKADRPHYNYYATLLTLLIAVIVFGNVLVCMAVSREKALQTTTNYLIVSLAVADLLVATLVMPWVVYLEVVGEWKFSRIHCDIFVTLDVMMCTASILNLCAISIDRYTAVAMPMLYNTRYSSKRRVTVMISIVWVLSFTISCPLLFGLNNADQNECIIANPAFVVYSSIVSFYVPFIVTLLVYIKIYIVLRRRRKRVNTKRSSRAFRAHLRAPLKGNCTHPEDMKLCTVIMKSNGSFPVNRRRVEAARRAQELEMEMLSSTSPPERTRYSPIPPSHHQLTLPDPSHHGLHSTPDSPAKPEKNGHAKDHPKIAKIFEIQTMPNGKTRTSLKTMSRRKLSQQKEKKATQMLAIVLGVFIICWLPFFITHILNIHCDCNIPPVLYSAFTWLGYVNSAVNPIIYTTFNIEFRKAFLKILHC
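PathHunter beta-arrestin assay in DiscoveRx D2 cells. Compounds were added with an EC20 of dopamine (50 nM final) for 90 min at 37 deg C. Luminescence was read 1 h after detection reagent, with 57 uM dopamine as the EC100 control.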
D2 antag – antagonizes the human D2 dopamine receptor; AID 485344; HEK293 TREx D2 cells, calcium flux, dopamine EC80; P14416; inhibition, % at 10 µM; 340,000 compounds, 2% hits; in the data active = inhibition above about 30%; inactive = below that, where a call was filed; also: 0% is about no effect
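In this primary screen, negative modulation is detected by tracking calcium flux after an EC80 dopamine challenge in inducible HEK293 T-REx D2 cells preexposed to test compound for 180 s.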
D2 PAM-2 – D2 dopamine receptor (human) potentiation | potentiation, % at 10 µM | HEK293 T-REx D2, calcium flux, EC20 dopamine potentiation | AID 485347 | 340,000 compounds, 0.34% hits;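 active = potentiation over 3 SD above the plate norm, cut at about 30% in these data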; also: 0% is about no effect
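Tetracycline-induced HEK293 T-REx cells force-coupled to calcium signalling expressed D2; compounds were pin-added after a 10 s baseline, read kinetically 180 s, then an EC20 dopamine challenge followed with a further 180 s calcium read.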
D2 ag-1 – activates the human D2 dopamine receptor; 340,000 compounds, 0.53% hits; P14416; activation, % at 2 µM; HEK293 T-REx D2 cells, calcium flux agonist mode; AID 485358;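 active = activation over 3 SD above normal in the single-dose calcium agonist read, cut at about 30% in these data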; also: 0% is about no effect
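Tetracycline-induced HEK293 Trex cells with D2 receptor force-coupled to calcium signaling, plated overnight at 30 C and loaded with no-wash calcium dye. Calcium flux read kinetically for 180 s after compound addition; responses flag agonists.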
D2 ag-2 – agonists of human D2 dopamine receptor (beta-arrestin); P14416; DiscoveRx PathHunter D2 beta-arrestin, luminescence, 90 min; 100% = 57 uM dopamine signal; activation, % (test concentration not listed); 360,000 compounds, 0.084% hits; AID 624465; in the data active = activation above about 40%; inconclusive = between about 15% and that limit
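Agonist mode: compounds alone added to overnight-plated D2 PathHunter cells for 90 min at 37 C, with 57 uM final dopamine (EC100) defining full response. Beta-arrestin recruitment detected by chemiluminescent reagent, read after 1 h at ambient temperature.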
* = called active by the depositor; ? = inconclusive; . = no result shown. Shown are actives, neighbours in structure and some others; about 2.4% of the full set was active somewhere.

SMILES	D2 PAM-1	D2 antag	D2 PAM-2	D2 ag-1	D2 ag-2
Cc1cc2oc(C(=O)Nc3ccc(S(=O)(=O)Nc4onc(C)c4C)cc3)cc(=O)c2cc1C	.	.	-5	0	.
COc1ccc(OC)c(NC(=O)Cn2cc(C(=O)c3cccs3)c3ccccc32)c1	.	.	3	0	.
COc1ccccc1NCC(O)COc1ccc(C(C)(C)C)cc1 (configuration not stated)	1	7	0	0	4
O=C(CN1C(=O)NC2(CCCCCC2)C1=O)Nc1ccc(Br)cc1Br	2	37*	16	0	-1
O=C(c1ccc2nc(N3CCOCC3)sc2c1)N1CCC(Cc2ccccc2)CC1	-2	32*	-4	0	-1
O=C(NCCN1CCOCC1)c1cccc(NS(=O)(=O)c2ccc(Br)cc2)c1	-16	33*	8	0	1
CCN(CC)CCCNc1oc(-c2ccc(OC)cc2)nc1C#N	.	.	7	0	.
CSc1ccc(CCNS(=O)(=O)c2cc(-c3cc(C)no3)ccc2C)cc1	.	.	9	0	.
Cc1cc(C)c(NC(=O)CN(C)S(=O)(=O)c2ccc3c(c2)n(C)c(=O)c(=O)n3C)c(C)c1	1	8	75*	0	-5
CC(=O)Oc1oc(-c2ccccc2)nc1/C=N/c1ccccn1	-11	-5	-1	1	2
CCn1c(SCC(=O)Nc2cc(C)on2)nc2sc(C)c(C)c2c1=O	.	36*	-2	1	.
CCOC(=O)C1(CCOC)CCN(Cc2nc(C(C)C)cs2)CC1	-9	33*	-3	-2	1
O=C(CN1C(=O)CC(c2ccco2)Sc2ccccc21)Nc1cccc(C(F)(F)F)c1 (configuration not stated)	.	.	24	0	.
CCC(=O)OCC(=O)Nc1ccc(OC)cc1[N+](=O)[O-]	-3	-15	12	0	-1
COCCNCCCOc1ccc(Br)cc1Cl	-39	33*	-28	0	-1
O=c1c2ccccc2n2c(-c3ccccc3F)nnc2n1CCc1ccccc1	.	.	-1	5	.
Cc1ccc(Cn2c(C(C)NC(=O)c3ccccc3)nc3ccccc32)cc1 (configuration not stated)	.	.	7	-1	.
COc1cccc(/C=C/C(=O)OCC(=O)c2ccc3c(c2)NC(=O)CO3)c1	-5	42*	17	0	0
Clc1ccc2nc(Nc3ccccc3Cl)nc(-c3ccccc3)c2c1	.	.	-4	-1	.
O=C(CSc1nc2c(c(=O)[nH]1)CCC2)Nc1cc(C(F)(F)F)ccc1Cl	.	.	3	0	.
COc1ccccc1NC(=O)Cn1c(=O)n(CCc2ccccc2)c(=O)c2c3c(sc21)CN(C(C)=O)CC3	.	.	4	0	.
CCN(CC)c1ccc2cc(-c3nc4ccccc4[nH]3)c(=O)oc2c1	17	76*	-14	104*	5
O=C(/C=C/c1ccco1)NCC1OCCc2ccccc21 (configuration not stated)	-6	31*	-7	1	-3
CC(C)C(=O)Nc1cccc(C(=O)Nc2nnc(C(F)(F)F)s2)c1	.	.	-1	-1	.
COc1ccc(C(C)=O)c(OC(=O)c2ccco2)c1	2	19	39*	1	-10
SMILES	D2 PAM-1	D2 antag	D2 PAM-2	D2 ag-1	D2 ag-2
CCCCCCc1cc2cc(C(=O)OCC)c(=O)oc2cc1O	-6	-2	3	5	-4
OC(COc1ccc(Cl)cc1)CN1CCN(c2cccc(Cl)c2)CC1 (configuration not stated)	-16	73*	-22	2	3
CCOc1ccc(S(=O)(=O)NC2=NCCCCC2)cc1	1	-7	71*	0	-2
Cc1ccc(C)c(NC(=O)c2cc(C)nc3ccccc23)c1	13	-2	1	-2	0
CCOC(=O)CC1C(=O)NCCN1c1nc2ccc(C)cn2c(=O)c1/C=C1\SC(=S)N(CC(C)C)C1=O (configuration not stated)	-4	14	-12	104*	-4
Cc1cccc(NC(=O)CCn2cnnn2)c1C	.	.	-3	0	.
Cc1ccccc1C(C(=O)NC1CCCC1)N(C(=O)CNC(=O)c1ccco1)c1cccnc1 (configuration not stated)	.	51*	1	1	.
Oc1cccc(CN2CCCCC2)c1	-7	56*	-13	1	-3
CC1(C)CSC(=NCc2ccccc2)N1C(=O)c1cccc([N+](=O)[O-])c1	-1	54*	-24	83*	-7
Cc1ccc(C)c(NC(=O)C2CCCN(S(=O)(=O)c3c(C)noc3/C=C/N(C)C)C2)c1 (configuration not stated)	-25	37*	-11	-1	-5
CCOC(=O)/C(=C/C=C1\Sc2cc(OCC)c(OCC)cc2N1CC)C(C)=O	-7	72*	-20	88*	2
CCc1ccccc1NC(=O)COC(=O)c1cn(CC)c2nc(C)ccc2c1=O	.	.	-26	.	.
Cc1[nH]c(=O)[nH]c(=O)c1S(=O)(=O)N1CCCC(C(=O)NCCc2ccc(Cl)cc2)C1 (configuration not stated)	-15	65*	-17	0	-1
O=C(c1cc(COc2ccc(F)cc2Cl)on1)N1CC[C@@H]2CCCC[C@H]2C1	-18	-3	12	1	-4
COC(=O)c1[nH]c2cc(C)ccc2c1NC(=O)CN1CCOCC1	0	5	-15	-1	0
CCCn1nnnc1NCc1ccc(SC)cc1	-1	37*	6	-1	-1
COc1ccc(N(C(=O)CNC(=O)c2ccco2)C(C(=O)NC2CCCC2)c2ccncc2)cc1 (configuration not stated)	-3	51*	5	-1	0
C=C1C(=O)C=C2CN(C(=O)c3ccccc3)[C@@](Cc3ccc(F)cc3)(C(=O)OC)[C@@H]12	-24	44*	9	24	-9
N/C(=N/OC(=O)c1cccc([N+](=O)[O-])c1)c1cccc([N+](=O)[O-])c1	?	-12	4	0	?
COc1ccc(-c2cc(C(=O)Nc3cc(Br)ccc3O)no2)cc1	0	36*	8	-2	0
Cc1ccccc1-n1ncc2c([N+](=O)[O-])cc([N+](=O)[O-])cc21	83*	-30	12	0	8
CC(=O)c1c(O)c2ccccc2n(C)c1=O	0	10	-5	-2	-4
